# Source: PubChem
# Only some compounds are listed: those with a hit (about 12% of all), similar ones and a draw of the others.
# Ins promoter up: insulin promoter activators in MIN6 cells, imaging, high-content screening, mouse beta cells | AID 1625, 2009 | 0.3% of 190,000 active | z-score at 5 µM | MIN6 insulin promoter-GFP reporter; stronger effect = higher value;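 active = z-score above 3 at 5 µM with at least 500 cells counted in the well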
# ROMK primary: ROMK potassium channel modulators, primary screen, cell-based, thallium flux, MLSMR library; 2% of 130,000 active; Tet-inducible ROMK, thallium flux fluorescence; actives lie on both sides; B-score at 10 µM; AID 1918, 2009; ATP-sensitive inward rectifier potassium channel 1 (Homo sapiens), P48048;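 active = signal ratio slope over the read window, or its plate-corrected B-score, at least 3 SD from the plate mean, either direction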;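 note: B-score of the F/F0 ratio slope over 7 to 12 s after thallium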
# Lmaj promast: Leishmania major promastigote growth inhibition, primary screen; Leishmania major promastigotes, resazurin fluorescence viability; inhibition, % at 10 µM; 9% of 200,000 active; in the data active = inhibition above about 50%;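 note: promastigotes grown with compound for 44 hours at 28 °C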
# KCC2 mod: KCC2 cotransporter modulators, thallium flux, primary screen, cell-based, HEK293 KCC2, FluoZin-2 fluorescence, MLSMR | Solute carrier family 12 member 5 (Homo sapiens), Q9H2X9 | KCC2 cells, thallium flux FluoZin-2 fluorescence | B-score of Tl+ flux slope (higher = more flux/activation; lower = inhibition) at 10 µM | 2.2% of 190,000 active;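 active = thallium flux slope and its plate-corrected score both differing from the plate sample mean at a set confidence after two filtering rounds, in either direction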;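 note: slope of fluorescence scaled to starting intensity during 10 to 20 s after thallium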
# INS promoter inh: inhibitors of insulin promoter-driven GFP, primary screen, imaging, TRM-6 cells (human fetal islet line), eGFP reporter, cell count. reporter expression induced with tamoxifen. inhibition, % at 2 µM. 0.9% of 130,000 active. AID 1273, 2008;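 active = inhibition above the mean plus 3 SD, with well images judged a real hit on visual review, cut at about 60% in these data, passing the limit was not always enough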
# WT yeast gro inh: growth inhibition of WT strain, primary screen, mitochondrial fusion inhibitor project, WT and mutant strains, chemical genetic | mitochondrial fusion phenotypic screen | inhibition, % at 10 µM | 2.1% of 190,000 active | AID 1362, 2008; in the data active = inhibition above about 58%; tested in S. cerevisiae
# Numbers without * were called inactive; nt = no result shown.
SMILES,Ins promoter up,ROMK primary,Lmaj promast,KCC2 mod,INS promoter inh,WT yeast gro inh
CCN=c1scc(-c2cccs2)n1/N=C/c1cc(OC)ccc1O,-0.58,nt,75*,-0.8,22,47
COc1ccc2c(c1)c1ccccc1n2C,-0.05,-0.37,-6,1.1,-52,6
O=C(/C=C/c1cccc([N+](=O)[O-])c1)Nn1c(-c2ccccc2F)nc2ccccc2c1=O,0.08,-0.19,-2,-0.22,6,11
Cc1ccc(CN2CCN(Cc3cccn3-c3ccc(Cl)cn3)CC2CCO)o1 (stereo not drawn),nt,0.33,-1,0.63,nt,3
Cc1onc(-c2c(Cl)cccc2Cl)c1C(=O)ONC(=O)c1ccccc1,0.85,nt,nt,0.44,nt,nt
O=C(N/N=C/c1ccc(Cl)c([N+](=O)[O-])c1)c1ccc2nc[nH]c2c1,0.01,nt,4,-0.66,21,-4
Cc1ccc(-c2nc3cc(NS(=O)(=O)c4ccc(C)cc4)ccc3o2)cc1,-0.02,1.3,1,1,9,73*
COc1ccc(/C=N/Nc2nc(-c3cccc(S(=O)(=O)N4CCCC4)c3)cs2)c(OC)c1,-0.33,0.49,69*,-0.68,38,-17
COc1ccc(/C=C/C(=O)c2c(O)ccc3c(C)cc(=O)oc23)cc1,-0.02,nt,88*,0.097,nt,-2
O=C(OCCCN1CCOCC1)c1ccc(O)c(O)c1,nt,nt,nt,0.17,nt,nt
Cc1nc2ccccc2c2c1C(=O)N(c1ccc(C(=O)O)cc1)C2=O,1.1,0.21,-11,1,33,-1
Cc1cccc(NC(=O)c2ccc([N+](=O)[O-])cc2Cl)n1,0.1,0.71,-3,-0.047,-33,3
CC(C)(C(=O)O)n1cncn1,0.51,0.99,-11,-0.2,nt,-1
COC(=O)c1cc(N2CCN(C)CC2)nc2ccccc12,0.03,-1.2,5,0.2,-22,1
O=C(c1ccccc1)c1c[nH]c(C(=O)C(Cl)(Cl)Cl)c1,-0.08,-0.15,87*,0.44,nt,3
CCC1(CC)NC(=O)NC1=O,-0.4,nt,-5,nt,91*,-5
Cc1cccnc1NC(=S)NCCc1ccccc1,-1.7,nt,-5,-1.2,nt,61*
COc1ccc(/C=N/Nc2nc3ccccc3[nH]2)c(OC)c1OC,-0.54,nt,nt,-0.75,nt,nt
COc1cc(C(=O)O/N=C2/C=C(C)C(=O)C=C2C)cc(OC)c1OC,1.2,nt,93*,-0.18,nt,-23
Nc1n[nH]c(S(=O)(=O)CCCc2ccccc2)n1,0.29,nt,-7,-0.52,44,-1
O=C(Nc1ccc(Oc2nnc(-c3ccccc3)c3ccccc23)cc1)c1ccccc1,-0.56,nt,77*,0.27,14,29
Cc1ccccc1C(=O)NNC(=O)CCc1ccccc1,-0.34,0.051,-1,0.59,8,-4
COc1cccc(NC(=O)N2CCC(N3CCCCC3)CC2)c1,nt,nt,-1,-0.69,0,-13
CCC(Oc1cc(Cl)ccc1Cl)C(=O)NN1C(=O)C2C3CCC(C3=C(C)C)C2C1=O (stereo not drawn),0.63,-0.011,98*,0.72,7,19
COc1cccc(C2CC(c3ccccc3)=NN2S(=O)(=O)c2ccc(C)cc2)c1OC (stereo not drawn),nt,-8.1*,61*,0.31,nt,57
SMILES,Ins promoter up,ROMK primary,Lmaj promast,KCC2 mod,INS promoter inh,WT yeast gro inh
CCOC(=O)C1CCCN(S(=O)(=O)c2ccc(Br)s2)C1 (stereo not drawn),-0.23,-0.35,-4,nt,16,-12
C/C(=N\NC(=O)c1cccc(S(=O)(=O)N2CCOCC2)c1)c1ccco1,0.64,nt,nt,0.018,nt,nt
Cc1c(C(=O)O)sc(=S)n1-c1ccc(Cl)cc1,0.17,nt,-9,0.56,-29,-2
Cc1cccc(NCc2nc(SCC(N)=O)n[nH]2)c1,0.38,nt,-2,1.1,nt,4
Fc1ccccc1OCCCCCCN1CCCC1,0.24,-0.0037,98*,0.66,nt,-8
O=C(NC(NC(=S)Nc1cccc(Cl)c1)C(Cl)(Cl)Cl)OCc1ccccc1 (stereo not drawn),-0.02,-0.067,100*,-0.2,nt,50
Cc1cc(C(=O)NCc2cccs2)nn1C,nt,nt,nt,-0.11,nt,nt
O=C(Nc1ccccc1)c1ccccc1NS(=O)(=O)c1ccc(Cl)s1,-3.5,nt,-6,nt,-21,53
Cc1ccc(S(=O)(=O)/C=C/c2ccccc2)cc1,-0.27,nt,29,-0.12,-37,7
